Most compounds without a hit are left out; they make up all but 5.9% or so of the library.
NR0B1 inh = NR0B1 (DAX1) inhibition. HEK293 Gal4-DAX1 luciferase reporter, luminescence. inhibition, % at 6.75 µM. hit rate 0.99% among 340,000. P51843;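 active = inhibition above the mean over all tested compounds plus 3 SD, cut at about 4.2% in these data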;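 note: 0% = DAX1-transfected cells with DMSO and 100% = empty-vector control cells with DMSO; inhibition shows as a rise in luminescence from relieved DAX1 repression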
Target sequence (P51843 207-470 limits assumed): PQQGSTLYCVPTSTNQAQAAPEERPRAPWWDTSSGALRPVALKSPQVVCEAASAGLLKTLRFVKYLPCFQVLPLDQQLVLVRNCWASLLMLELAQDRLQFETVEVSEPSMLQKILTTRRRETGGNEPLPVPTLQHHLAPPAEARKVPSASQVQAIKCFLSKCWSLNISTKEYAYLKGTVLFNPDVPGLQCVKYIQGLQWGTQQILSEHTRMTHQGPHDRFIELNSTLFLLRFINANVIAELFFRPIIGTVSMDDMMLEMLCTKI
HSF1 inhib = HSF1 inhibition. NIH3T3-HGL HSE-luciferase, MG132-induced, luminescence 8 h; hits give low values. activity change, negative = inhibition, % at 7.5 µM (by protocol). hit rate 0.77% among 300,000;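 active = more than half of replicate wells show activity change below -50%, luminescence cut by over half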;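 note: luciferase reports HSF-1 transcriptional activity via heat shock element; 0% = median of DMSO wells and -100% = zero luminescence signal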
AHR act = activates the human aryl hydrocarbon receptor; AHR-responsive luciferase reporter cells, luminescence; activation, % at 5 µM; hit rate 2.5% among 320,000; in the data active = activation above about 47%;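 note: 0% = vehicle wells and 100% = reference agonist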
HSP90 refold inh = blocks HSP90-mediated luciferase refolding in reticulocyte lysate. Rabbit reticulocyte lysate, luciferase refolding luminescence, 3 h. hit rate 0.91% among 290,000. inhibition, % at 5.6 µM;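 active = inhibition above the screen-wide mean plus 3 SD, computed separately per campaign, cut at about 16% in these data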;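 note: 0% = DMSO wells and 100% = 60 µM geldanamycin wells; inhibitors lower the luminescence because luciferase stays unfolded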
FXN GAA850 act = increases GAA850 frataxin promoter reporter activity | activation, % at 6 µM | AID 540364 | hit rate 0.56% among 360,000 | HEK293 lucGAA850 FXN promoter luciferase reporter, 24 h; percent of 10 µM SAHA response;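 active = activation above the average of all compounds screened plus 3 SD, cutoff fixed separately per campaign, cut at about 7.5% in these data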;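 note: 0% = DMSO wells and 100% = 10 µM SAHA wells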
HSF1 activator = increases HSF-1 driven luciferase reporter signal; NIH3T3-HGL HSF-1 luciferase reporter, MG132, 8 h; 100% = twice DMSO control signal; activation, % at 9 µM; hit rate 1.7% among 300,000;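 active = mean replicate activation of at least 50% with a set share of replicates each reaching 50%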;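 note: 0% = median of the neutral control wells and 100% = twice that signal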
An asterisk follows results filed as active; · = no result shown.

SMILES | NR0B1 inh | HSF1 inhib | AHR act | HSP90 refold inh | FXN GAA850 act | HSF1 activator
Fc1ccc(NC(=S)N2CCOCC2)c(F)c1 | -0.7 | 9.1 | 0.5 | -0.8 | 1.0 | 11.6
O=c1c2[nH]c3ccccc3c2nc2n1CCCS2 | · | 7.7 | 65.8* | -1.1 | 2.3 | 10.6
c1ccc2c(Nc3nnc(-c4ccncc4)s3)cccc2c1 | 0.7 | 13.5 | 62.8* | -0.5 | 3.2 | -2.1
O=C(CSc1ccc(C(F)(F)F)cc1[N+](=O)[O-])Nc1ccccc1 | 0.6 | 11.9 | 48.0* | -2.7 | 5.1 | 5.4
COc1ccc(Nc2nc(N)nc(CSc3nc(C)cc(C)n3)n2)cc1 | -0.8 | -88.8* | 28.4 | 3.8 | 6.2 | -91.6
COC(=O)CCNC(=O)c1ccc2nc(Cc3ccc(OC)cc3)oc2c1 | -1.1 | -48.2 | -1.6 | 7.9 | -1.2 | -60.5
CCN(CC(=O)Nc1ccccc1C(F)(F)F)C(=O)c1ccc(N2CCCC2=O)cc1 | 0.4 | · | -1.0 | · | 2.5 | ·
Nc1ccn([C@@H]2O[C@H](CNC(=O)[C@@H](Cc3cccnc3)NC=O)[C@@H](O)[C@H]2O)c(=O)n1 | 0.0 | · | · | · | 0.8 | ·
CCOC(=O)[C@H]1[C@H]2COc3ccccc3[C@@H]2N2C(=O)[C@@H](C)NC(=O)[C@@]12C | 1.0 | · | -1.2 | · | -0.6 | ·
CC1(C(=O)Nc2cnc3ccccc3c2)CCN1CCOc1ccccc1 (stereo unspecified) | · | · | · | · | 0.7 | ·
CS(=O)(=O)c1ncc(CO)n1Cc1ccccc1 | -1.4 | -3.7 | -0.7 | 0.8 | 1.0 | -5.0
CCOC(=O)c1c(C)[nH]c(C(=O)Cn2nnc(-c3ccccc3Cl)n2)c1C | -0.9 | 26.4 | 8.9 | -0.1 | -1.5 | 61.0*
COc1cc(/C=C2\COC/C(=C\c3cc(OC)c(OC)c(OC)c3)C2=O)cc(OC)c1OC | -4.4 | -92.5* | · | 4.5 | -12.5 | -92.8
C#CCSc1nnc(-c2ccc(C)cc2)o1 | 0.8 | 37.1 | -7.1 | 3.7 | 4.0 | 60.7*
Cc1ccc(-c2nnc(SCc3ccccc3F)o2)cc1 | 3.0 | 26.1 | -7.6 | 1.6 | 3.5 | 57.6*
O=C(NNC(=O)c1ccc([N+](=O)[O-])o1)c1ccccc1 | -0.7 | 2.1 | 1.3 | -2.4 | 2.3 | -10.8
COc1ccccc1Nc1nnc(SCc2nnc(-c3cc(OC)c(OC)c(OC)c3)o2)s1 | -0.6 | -4.6 | 13.9 | 4.8 | 0.7 | -3.7
CCn1c(NCc2ccc3c(c2)OCO3)nc2ccccc21 | 0.8 | 8.2 | 68.7* | -2.2 | 1.4 | 19.6
O=C1OC(NC(=O)c2ccccc2)C(n2cc(CO)nn2)=C1Cl (stereo unspecified) | 0.0 | -61.9* | 2.7 | 1.6 | -2.8 | -66.8
O=C(Nc1ccc2c(c1)oc1ccccc12)C1CC1 | 1.8 | 22.8 | 74.5* | -4.4 | 1.4 | 21.0
CCC(C)(C)C(=O)Nc1nnc(CCc2ccccc2)s1 | 4.7* | 20.2 | 5.7 | -6.2 | 6.1 | 22.3
CCC(NC(=S)NCc1ccccc1)C(=O)O (stereo unspecified) | 0.3 | -60.3* | -1.8 | -2.1 | 1.1 | -67.5
COCCn1c(SCC(=O)NCCc2ccccc2)nnc1-c1ccco1 | 1.3 | 27.0 | -2.9 | -2.3 | 0.5 | 54.9*
Cn1c2ccc(F)cc2c2ncn(CCN3CCOCC3)c(=O)c21 | 7.2* | 78.5 | 39.7 | 3.5 | 1.6 | 159.9*
N#Cc1ccccc1CSc1nc2ncc(Br)cc2[nH]1 | 0.3 | 6.2 | 44.2 | 0.1 | 2.0 | 44.2
SMILES | NR0B1 inh | HSF1 inhib | AHR act | HSP90 refold inh | FXN GAA850 act | HSF1 activator
CC1(C(=O)NS(=O)(=O)c2cccc(C#N)c2)CCN1C(=O)Cc1ccccc1Cl (stereo unspecified) | · | · | · | · | -0.2 | ·
Cc1ccccc1-c1csc(C(O)(c2ccccc2)C(F)(F)F)n1 (stereo unspecified) | · | · | · | · | 0.2 | ·
CC(C)CNS(=O)(=O)c1cc(C(=O)OCC(=O)c2ccc3c(c2)OCCO3)c(Cl)cc1Cl | -0.1 | 21.5 | 5.5 | -0.2 | 0.2 | 69.1*
CCN(CC)c1ccc(C(=O)NNC(=O)c2cccn2C)cc1 | 4.7* | 18.0 | 31.8 | · | 1.6 | 54.7*
O=C1c2ccccc2C(=O)N1CCOc1ccccc1Br | 1.5 | 44.4 | -3.9 | -0.9 | 4.6 | 98.6*
COc1ccc(CC(=O)c2ccc(O)cc2O)cc1 | 5.8* | 9.2 | -0.4 | -2.0 | 2.5 | 20.9
CC1CCCCN1C(=O)COC(=O)C1CCN(S(=O)(=O)c2ccc3c(c2)OCCO3)CC1 (stereo unspecified) | 1.2 | -0.7 | -2.2 | · | -0.6 | -5.4
CCCNC(=O)C1(C)CCN(C(=O)c2cc(F)cc(F)c2)C1 (stereo unspecified) | · | · | · | · | -0.1 | ·
CCc1ccc(N(C(=O)c2snc(C(N)=O)c2N)C(C(=O)NCCC(C)C)c2c[nH]c3ccccc23)cc1 (stereo unspecified) | -0.3 | 13.7 | 0.6 | 0.9 | 5.9 | 56.7*
Cc1ccc(NC(=O)c2cc([N+](=O)[O-])ccc2NCc2cccnc2)cc1 | -1.6 | 5.5 | 74.6* | -0.6 | -1.0 | 9.4
Cc1cc2c(c(C)c1CCO[C@@H]1O[C@H](CO)[C@@H](O)[C@H](O)[C@H]1O)C(=O)[C@@H](C)[C@@H]2O | -0.8 | · | -0.3 | · | 0.0 | ·
CCC(C)N=CC1=C(O)CC(c2ccccc2)CC1=O (stereo unspecified) | -0.5 | 21.4 | -0.4 | 4.1 | 0.1 | 44.7
N#CCc1c(C#N)c(N)nc(N2CCN(S(=O)(=O)c3ccccc3)CC2)c1C#N | -1.3 | 87.2 | -0.5 | 5.7 | 2.7 | 85.8*
COc1cc2c(cc1NC(=O)c1cccc([N+](=O)[O-])c1)oc1ccccc12 | -0.2 | -16.5 | 58.5* | -2.6 | -1.9 | -21.7
Cc1cc(C)c(NC(=O)CSc2nc3ncc(Br)cc3[nH]2)c(C)c1 | 0.4 | 8.1 | 11.5 | -2.3 | 0.8 | 1.9
CCN(CC(=O)Nc1ccccc1-c1ccccc1)Cc1nc2ccccc2c(=O)[nH]1 | -1.4 | 0.1 | -0.2 | 0.3 | -4.0 | 8.3
Cc1c(/C=N\NC(=O)c2c[nH]c3ccccc23)cnn1C | -0.4 | 3.3 | 76.1* | -2.0 | 2.9 | 5.7
CCCC(=O)Nc1cc(-c2nc3ncccc3o2)ccc1Cl | -0.2 | -4.8 | 75.3* | 1.1 | 0.6 | 0.2
O=C(N/N=C/c1cccc([N+](=O)[O-])c1)c1ccc(Br)cc1 | -0.3 | 14.7 | 8.7 | 2.4 | 1.5 | 8.9
O=c1[nH]cncc1OCc1ccccc1 | 0.8 | · | · | · | 1.8 | ·
COc1ccccc1/C=C/C(=O)NC(=S)N1CCN(C)CC1 | 3.5 | · | · | -2.8 | -0.8 | ·
CCOC(=O)C1=C(COC(=O)CNS(=O)(=O)c2c(F)cc(F)cc2Br)NC(=O)NC1C (stereo unspecified) | 0.2 | · | · | · | 0.2 | ·
CCOc1ccc(/C=C/C(=O)C(C(N)=O)=C2SCCS2)cc1 | 0.1 | 48.9 | 11.9 | -1.4 | 2.6 | 74.9*
NS(=O)(=O)c1ccc(CCNC(=O)c2ccc(Cl)c(S(=O)(=O)NCc3ccco3)c2)cc1 | 0.1 | · | -1.9 | · | 0.9 | ·
